The list is not random: actives were taken first. Their share in the collection is about 22%.
CYP2C9 act: CYP2C9 (human) activation. recombinant CYP2C9, luciferin-H conversion, luminescence; active compounds read high; factor 1 = untreated enzyme, 0 = blocked. P11712. AID 1024. actives 1.4% (n = 96,000). activation factor at 5 µM;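 active means activation factor of 2 or more for CYP2C9 at a 5 µM dose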
Target sequence (P11712 whole entry, looked up): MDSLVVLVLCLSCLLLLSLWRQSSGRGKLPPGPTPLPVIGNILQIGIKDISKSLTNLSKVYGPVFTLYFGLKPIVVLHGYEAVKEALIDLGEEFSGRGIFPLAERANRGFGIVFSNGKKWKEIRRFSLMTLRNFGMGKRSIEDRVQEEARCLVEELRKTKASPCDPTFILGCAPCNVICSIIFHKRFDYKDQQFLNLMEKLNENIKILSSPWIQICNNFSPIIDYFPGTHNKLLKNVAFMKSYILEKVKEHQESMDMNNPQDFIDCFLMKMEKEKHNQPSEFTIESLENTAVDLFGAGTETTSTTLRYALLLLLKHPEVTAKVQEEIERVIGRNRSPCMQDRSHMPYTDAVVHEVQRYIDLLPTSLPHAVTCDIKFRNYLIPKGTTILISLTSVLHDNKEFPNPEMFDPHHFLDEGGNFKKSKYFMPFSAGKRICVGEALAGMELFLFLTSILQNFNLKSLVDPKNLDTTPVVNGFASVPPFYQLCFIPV
F-actin modifier: modifiers of cytoskeleton assembly. inhibition, % at 2 µM. HUVEC TNFa F-actin phalloidin imaging, high content. AID 836. actives 0.18% (n = 91,000);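 active means inhibition above the batch mean plus 3 SD and confirmed as a hit by visual image inspection, cut at about 30% in these data, passing the limit was not always enough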
CYP2C9 inh: human CYP2C9 inhibition; inhibition, % at 5 µM; actives 20% (n = 96,000); CYP2C9 Supersomes, luciferin-H conversion, luminescence; AID 777;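 active means blocking of liver enzyme CYP2C9 beyond about 50% at 5 µM, limit read from the data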
E-sel TNF inh: blocks E-selectin expression induced by TNF alpha | HUVEC TNFa-induced E-selectin immunofluorescence, high content | actives 0.71% (n = 120,000) | inhibition, % at 2 µM;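 active means inhibition above the batch mean plus 3 SD, and confirmed as a hit on visual image review, cut at about 43% in these data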
CYP2C19 inhib: inhibitors of human CYP2C19; AID 778; CYP2C19 Supersomes, luciferin-H EGE luminescence, 30 min; P33261; actives 21% (n = 96,000); inhibition, % at 5 µM;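 active means CYP2C19 inhibition above a set limit at 5 µM in the primary screen, cut at about 50% in these data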
CYP2C19 activ: increases human CYP2C19 enzyme activity. 96,000 tested, under 10 active. P33261. activation factor at 5 µM. recombinant CYP2C19, luciferin-H EGE luminescence; active compounds read high; 0 = fully inhibited enzyme, 1 = untreated enzyme;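 active means activation factor of at least 2 at 5 µM in the primary screen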
Numbers stand for hits; 0 = inactive; - = no result shown.

SMILES	CYP2C9 act	F-actin modifier	CYP2C9 inh	E-sel TNF inh	CYP2C19 inhib	CYP2C19 activ
Cn1c(=O)c2c(nc(SCCOc3ccc4ccc(=O)oc4c3)n2C)n(C)c1=O	0	-	0	-	0	0
O=C(CN1C(=O)NC(Cc2ccccc2)C1=O)NC(=O)NC1CCCCC1 (stereo not drawn)	0	0	0	0	0	0
O=C(O)CNC(=O)c1ccc(Sc2ccccc2)c([N+](=O)[O-])c1	-	-	-	0	-	-
CC(C)c1ccccc1NC(=S)NN(Cc1ccccc1)c1ccccc1	0	0	0	-	62	0
CC(C)(C)n1nnnc1C(c1ccc(C(F)(F)F)cc1)N(Cc1ccccc1)Cc1ccco1 (stereo not drawn)	0	0	0	0	0	0
N#CCCN1CCN(C(CNS(=O)(=O)c2ccc(Cl)cc2)c2ccccc2)CC1 (stereo not drawn)	0	0	0	0	90	0
O=C(NCc1ccc2c(c1)OCO2)c1ccc(Cl)nc1	-	-	-	0	-	-
CCOc1cc(/C=N/NC(=O)CN2CCOCC2)ccc1OCc1ccc(Cl)cc1	0	0	0	0	0	0
O=C(NCCN1CCOCC1)c1ccc(CS(=O)(=O)c2ccc(Br)cc2)o1	-	0	-	0	-	-
CCCC(=O)N1c2ccccc2C(=C2SC(C(=O)OC)=C(C(=O)OC)S2)C(=S)C1(C)C	-	0	-	0	-	-
Cc1ccc(N=C(c2cccs2)N2CCOCC2)cc1	0	0	0	-	73	0
O=C(/C=C/c1ccccc1)NC(NC(=S)Nc1ccc(Cl)cc1)C(Cl)(Cl)Cl (stereo not drawn)	0	0	70	0	0	0
Cc1ccc(C(=O)N2CCN(c3ncnc4c3cnn4-c3ccccc3)CC2)cc1	-	0	-	0	-	-
O=C(O)c1cc(S(=O)(=O)N2CCCCC2)ccc1F	0	0	0	0	0	0
COc1ccc(N(CC(=O)Nc2ccc3c(c2)OCCO3)S(=O)(=O)c2cccnc2)cc1	0	-	0	0	0	0
COc1ccc2nc(NCCCNC(=O)c3cc(OC)c(OC)c(OC)c3)c(C#N)cc2c1	0	0	0	0	0	0
COc1ccc(CCNC(=O)COC(=O)Cc2ccc(OC)cc2)cc1	-	-	-	0	-	-
CCN(CC)C(=O)CSC1=C(C#N)C(c2cccs2)C=C(C)N1 (stereo not drawn)	0	0	0	-	59.7	0
COc1ccc(N2CCN(CCCn3c(=S)[nH]c4ncccc4c3=O)CC2)cc1	0	0	0	0	0	0
COc1cccc(N2CCN(C(=O)c3cccnc3)CC2)c1	0	-	0	0	70.9	0
CCOC(=O)c1ccc(NC(=O)CSc2nc(SC)ns2)cc1	0	0	60.0	0	54.6	0
O=C(/C=C\Nc1ccccn1)c1ccccc1	0	0	0	0	79	0
C[C@]1(C(=O)NCCCNc2ncc(C(F)(F)F)cc2Cl)C=C[C@@H](Cc2ccccc2)N1C(=O)c1ccccc1	-	-	-	0	-	-
O=C(CNC(=O)c1cccs1)OCC(=O)c1ccc(Br)cc1	-	-	-	0	-	-
O=C(CC1(O)C(=O)Nc2cc(Cl)cc(Cl)c21)c1ccncc1 (stereo not drawn)	-	-	-	0	-	-
SMILES	CYP2C9 act	F-actin modifier	CYP2C9 inh	E-sel TNF inh	CYP2C19 inhib	CYP2C19 activ
O=C(O)c1cnn2c1NC(c1cccs1)CC2C(F)(F)F (stereo not drawn)	0	0	0	0	0	0
Cc1cc(Br)ccc1NC(=O)CNC(=O)CN(C)Cc1nc2ccccc2c(=O)[nH]1	0	0	63	-	68	0
Cn1c(NC(=O)C(C)(C)Oc2ccc(Cl)cc2)cc(=O)n(C)c1=O	0	-	0	0	98	0
CC(Oc1ccc(-c2ccccc2)c(F)c1)c1ccn(S(=O)(=O)c2ccc(Cl)cc2)n1 (stereo not drawn)	0	0	68	0	0	0
COc1ccc2cc(CCNC(=O)c3c(-c4ccccc4Cl)noc3C)c(=O)[nH]c2c1	0	-	67.0	0	0	0
Cc1sc2ncnc(NCCc3ccc(S(N)(=O)=O)cc3)c2c1C	0	0	0	0	0	0
O=c1c2c(-c3ccccc3)csc2ncn1/N=C/c1c2ccccc2cc2ccccc12	0	0	84.7	0	0	0
CC(=O)Nc1nonc1NC(=O)CSC1=NCCS1	0	0	0	-	0	0
C=CCn1c(SCc2ccc(C#N)cc2)nnc1-c1cccc(Cl)c1	0	0	64	0	97	0
CC(=O)OC(C(=O)NC1CCCCC1)c1ccc(C)cc1 (stereo not drawn)	0	0	0	0	0	0
CCOc1cc(S(=O)(=O)Nc2ccc(Cl)cn2)ccc1F	0	0	96	0	0	0
Cc1cccc(NS(=O)(=O)c2cc(C(=O)NCCC3=CCCCC3)ccc2Cl)c1	0	0	68	0	0	0
COc1ccccc1/C=C/C1C(C(=O)OCC(C)C)=C(C)N=C2SCCC(=O)N21 (stereo not drawn)	-	-	-	0	-	-
CC(C)[C@@H](C(=O)OCC(=O)Nc1ccc2c(c1)OCO2)N1C(=O)c2ccccc2C1=O	0	0	0	0	58	0
CCC1(C)Cc2c(sc3nnn(CC(=O)Nc4ccccc4)c(=O)c23)CO1 (stereo not drawn)	0	0	68	0	89	0
NC(=O)CC[C@@H]1NC(=O)[C@@H]2CCCN2C(=O)c2cc([N+](=O)[O-])cc(I)c2NCCCC[C@@H](C(=O)NC(CC(=O)O)C(N)=O)NC1=O (stereo partly drawn)	-	-	-	0	-	-
Cc1ccc(OC(=O)c2ccc(N3CCOCC3)c([N+](=O)[O-])c2)cc1	0	0	0	0	0	0
O=C(OCC(=O)N1CCN(C(=O)c2ccco2)CC1)c1cc(-c2cccc(Br)c2)nc2ccccc12	0	0	61	0	0	0
O=C(COc1cccc2ccccc12)NNC(=O)c1cccs1	2.9	0	0	0	0	0
O=C(NCC1CCCO1)c1cc2n(n1)C(C(F)(F)F)CC(c1ccc(Br)cc1)N2 (stereo not drawn)	0	0	0	0	0	0
COc1ccc([N+](=O)[O-])cc1NC(=O)C(C)OC(=O)c1cccnc1Cl (stereo not drawn)	-	-	-	0	-	-
Cc1ccc(-n2c(C)cc(C(=S)N3CCOCC3)c2C)cc1C	0	0	0	0	87	0
COc1ccc(N2CCN(C(=O)c3ccc(NS(=O)(=O)c4cccc(F)c4)cc3)CC2)cc1	0	0	90	0	0	0
CNC(=O)CSc1nc(-c2ccccc2)c(-c2ccccc2)[nH]1	0	0	0	-	0	0
COc1ccc(-c2ccc(-c3noc(-c4ccccc4C)n3)c(OC)n2)cc1	0	0	0	0	0	0
SMILES	CYP2C9 act	F-actin modifier	CYP2C9 inh	E-sel TNF inh	CYP2C19 inhib	CYP2C19 activ
CC1CCCC(C)N1C(=O)CSc1nnnn1Cc1ccccc1 (stereo not drawn)	0	0	0	0	0	0
CC(=O)c1cccc(NS(=O)(=O)c2ccc(N/C=C\C(=O)c3ccc(C)cc3)cc2)c1	0	0	65	0	0	0
Cc1noc(C)c1C(=O)N1CCc2ccccc21	0	0	0	0	0	0
CCOC(=O)c1sc(Nc2ccccc2)nc1C	0	0	0	0	0	0
O=C(NCc1cccnc1)/C(=N\O)c1ccccc1	0	0	0	0	0	0
Cc1ccc(N2CCN(S(=O)(=O)c3ccc(F)c(C)c3)CC2)c(C)c1	0	0	90.7	0	84.0	0
COc1ccccc1N1CCN(C(=O)C(NS(=O)(=O)c2cccs2)c2ccccc2)CC1 (stereo not drawn)	0	0	0	0	62	0
CC(=O)c1c(C)[nH]c(C(=O)Nc2ccc(C)c(C)c2)c1C	0	0	65	-	0	0
CCOC(=O)c1sc(NS(=O)(=O)c2ccc(NC(C)=O)cc2)nc1C	0	0	0	0	0	0
CCn1c(C(=O)NCc2cccnc2)cc2sc(Cl)cc21	0	0	90	0	99	0
CCOc1ncccc1C(=O)OCC(=O)Nc1ncc(C(F)(F)F)cc1Cl	0	0	0	0	62.4	0
